EphB4 ephrin blk: blocks human EphB4 binding to ephrin-B2; actives 0.15% (n = 97,000); EphB4 LBD / TNYL-RAW-Alexa532 peptide, fluorescence polarization; inhibition, % at 7 µM;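 active = inhibition above the screen-wide mean inhibition plus 3 SD, cut at about 15% in these data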;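 note: 0% = DMSO wells and 100% = excess unlabeled TNYL-RAW peptide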
Target sequence (P54760 whole entry, looked up, the tested form may be a part): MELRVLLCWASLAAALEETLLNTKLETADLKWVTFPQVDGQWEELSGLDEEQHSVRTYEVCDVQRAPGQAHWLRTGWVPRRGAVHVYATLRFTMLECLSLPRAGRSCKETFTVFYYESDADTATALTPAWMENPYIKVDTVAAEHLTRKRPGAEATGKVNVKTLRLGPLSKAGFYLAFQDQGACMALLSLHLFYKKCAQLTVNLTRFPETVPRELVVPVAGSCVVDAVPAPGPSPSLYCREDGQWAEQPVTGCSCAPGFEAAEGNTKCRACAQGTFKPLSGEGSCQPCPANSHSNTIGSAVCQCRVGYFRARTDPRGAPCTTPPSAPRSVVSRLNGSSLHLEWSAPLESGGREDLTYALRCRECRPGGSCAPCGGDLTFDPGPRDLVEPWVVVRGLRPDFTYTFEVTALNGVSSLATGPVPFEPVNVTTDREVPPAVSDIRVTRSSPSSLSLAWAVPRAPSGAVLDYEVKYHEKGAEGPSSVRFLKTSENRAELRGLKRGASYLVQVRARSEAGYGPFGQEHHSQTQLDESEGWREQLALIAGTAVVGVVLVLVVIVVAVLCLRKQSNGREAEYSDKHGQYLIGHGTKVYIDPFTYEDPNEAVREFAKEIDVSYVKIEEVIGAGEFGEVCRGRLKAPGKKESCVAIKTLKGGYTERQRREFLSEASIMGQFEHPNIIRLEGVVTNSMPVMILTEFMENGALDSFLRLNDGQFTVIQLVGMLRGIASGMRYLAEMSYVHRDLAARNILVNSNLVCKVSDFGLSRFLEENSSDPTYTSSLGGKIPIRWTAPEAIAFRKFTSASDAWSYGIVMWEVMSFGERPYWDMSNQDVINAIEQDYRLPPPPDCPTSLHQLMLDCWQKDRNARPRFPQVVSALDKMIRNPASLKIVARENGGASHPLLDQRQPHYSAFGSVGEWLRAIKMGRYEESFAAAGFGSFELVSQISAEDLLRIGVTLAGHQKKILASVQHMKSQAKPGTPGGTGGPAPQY
CYP2C9 activ: increases human cytochrome P450 2C9 activity. actives 1.4% (n = 96,000). activation factor at 5 µM. AID 1024. P11712. recombinant CYP2C9, luciferin-H conversion, luminescence; active compounds read high; factor 1 = untreated enzyme, 0 = blocked;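 active = activation factor of 2 or more for CYP2C9 at a 5 µM dose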;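 note: 0 = sulfaphenazole-blocked wells and 1 = vehicle-only wells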
CYP2C19 act: activators of human cytochrome P450 2C19 | P33261 | recombinant CYP2C19, luciferin-H EGE luminescence; active compounds read high; 0 = fully inhibited enzyme, 1 = untreated enzyme | activation factor at 5 µM | 96,000 tested, under 10 active;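 active = activation factor of at least 2 at 5 µM in the primary screen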;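 note: 0 = wells with 2.5 mM tranylcypromine and 1 = vehicle-only wells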
CYP2C19 inh: blocks human cytochrome P450 2C19; P33261; inhibition, % at 5 µM; actives 21% (n = 96,000); CYP2C19 Supersomes, luciferin-H EGE luminescence, 30 min;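 active = CYP2C19 inhibition above a set limit at 5 µM in the primary screen, cut at about 50% in these data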;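 note: plate controls were negative control wells for no effect and 2.5 mM tranylcypromine positive control for full effect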
CYP2C9 inhib: human CYP2C9 inhibition; P11712; CYP2C9 Supersomes, luciferin-H conversion, luminescence; inhibition, % at 5 µM; actives 20% (n = 96,000); AID 777;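 active = blocking of liver enzyme CYP2C9 beyond about 50% at 5 µM, limit read from the data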
Numbers without * were called inactive; . = no result given. A selection: hits, their analogues and other compounds. The true share with any hit is near 27%.

SMILES | EphB4 ephrin blk | CYP2C9 activ | CYP2C19 act | CYP2C19 inh | CYP2C9 inhib
CC(C)=CC(=O)Nc1ccc2c(c1)OCO2 | 1 | 0.8 | 0.7 | 26 | 21
O=S(=O)(Cc1ccccc1)Nc1ccc(S(=O)(=O)NCC2CCCO2)cc1 (configuration not stated) | -3 | 0.6 | 0.6 | 40 | 41
CCOC(=O)c1c(C)[nH]c(C)c1C(=O)CSc1nnc(-c2ccco2)n1Cc1ccccc1 | -4 | 0 | 0 | 99* | 98*
CN(C)c1ccc(C2C3C(=O)N(c4ccc(C(=O)O)cc4)C(=O)C3ON2c2ccccc2)cc1 (configuration not stated) | -4 | 0.9 | 1 | 1 | 11
Cc1cccc(Nc2ncnc3ccccc23)c1 | -3 | 0.5 | 0.4 | 59* | 46
CCN(CC(=O)Nc1cccc(OC)c1)C(=O)c1ccc(C)s1 | 4 | 0.3 | 0.2 | 76* | 72*
CC(C)(C)NS(=O)(=O)c1ccc(Oc2ncc(C(F)(F)F)cc2Cl)cc1 | 3 | 1.1 | 0.9 | 6 | -9
CCOc1ccccc1-n1c(CN2CCN(C(=O)c3ccco3)CC2)nc2ccccc2c1=O | 0 | 0.3 | 0.4 | 57* | 65*
CCOC(=O)C1=C(C)Nc2ncnn2C1c1cc(OC)ccc1OC (configuration not stated) | -2 | 0.8 | 1 | -4 | 19
COC(=O)c1oc2ccc(Cl)cc2c1NC(C)=O | 14 | 0.6 | 0.9 | 8 | 38
CCOC(=O)c1c(NC(=O)CSc2nnc(CNc3ccc(OC)cc3)n2C)sc(C)c1C | -2 | 0.2 | 0.7 | 32 | 77*
CCOC(=O)c1c(-c2ccc(C)o2)csc1NC(=O)COC(=O)c1ccc(NC(N)=O)cc1 | 1 | 0.1 | 0.9 | 11 | 91*
CCOCCCNC(=O)C(c1ccc(OC)cc1)N(Cc1ccc2c(c1)OCO2)C(=O)CNC(C)=O (configuration not stated) | -1 | . | . | . | .
COc1cccc(-n2c(SC)nnc2-c2c[nH]c3ccccc23)c1 | -9 | 0.7 | 0.4 | 62* | 34
CCOC(=O)N1CCN(C(=O)CCn2nc(-c3ccc(Cl)cc3)ccc2=O)CC1 | -4 | 0.9 | 0.9 | 10 | 13
CCCn1nnc(NC(=O)c2ccc(-c3cccc(Cl)c3)o2)n1 | 5 | 0.8 | 0.8 | 18 | 18
COC(=O)c1ccccc1NC(=O)COc1ccc(S(=O)(=O)N2CCCC2)cc1C | 0 | 1.2 | 1 | 0 | -19
CSc1ccccc1C(=O)NCC1CCCO1 (configuration not stated) | 3 | 1 | 1 | 3 | 4
Cc1nc(NNC(=O)c2ccc([N+](=O)[O-])cc2)cc(-c2ccccc2)n1 | -1 | 0.5 | 0.9 | 14 | 48
Cc1cc(OC(=O)c2ccccc2)n(CCC#N)n1 | -6 | 0.9 | 1.1 | -6 | 8
Cc1c(Cl)cccc1NC(=O)COc1ccc(S(=O)(=O)N2CCOCC2)cc1 | 2 | 0.6 | 0.9 | 11 | 39
Cc1cccc(-n2nc3c(c2NC(=O)c2ccc(Br)o2)CSC3)c1 | 2 | 0.2 | 1 | -4 | 84*
CSc1nc(N(C)NC(=O)c2ccc(Cl)cc2)c2ccccc2n1 | 9 | 0.8 | 1 | 0 | 17
Cc1ccccc1Cn1cccc1/C=C1/C(=N)N2C=CSC2=NC1=O | -3 | 0.1 | 0.5 | 46 | 85*
CCCC1(c2ccccc2)NC(=O)N(CCN2C(=O)c3ccccc3C2=O)C1=O (configuration not stated) | 4 | 0.6 | 0.1 | 89* | 38
SMILES | EphB4 ephrin blk | CYP2C9 activ | CYP2C19 act | CYP2C19 inh | CYP2C9 inhib
CCc1cccc(OCC(=O)Nc2ccc(S(=O)(=O)Nc3onc(C)c3C)cc2)c1 | 3 | 0.2 | 0.9 | 7 | 80*
O=C(NCCCn1ccnc1)c1ccncc1 | 6 | 0.4 | 0.6 | 45 | 57*
CCN(CC)S(=O)(=O)c1ccc2oc(C(=O)O)c(C)c2c1 | -4 | 0.2 | 1 | -4 | 77*
COC(=O)CSc1nnc(CNC(=O)Cc2ccccc2)n1C | -3 | 1.1 | 1.1 | -14 | -13
O=C(CN1CCN(c2ccccc2)CC1)Nc1ccc(-n2cnnn2)cc1 | 3 | 1.1 | 1.1 | -14 | -14
CC(=O)Oc1ccc(C(=O)Nc2cc(C)ccc2NC(=O)COc2ccccc2)cc1 | -1 | 0.4 | 0.9 | 11 | 58*
O=C(CSCc1ccc(Br)cc1)N1CCOCC1 | 8 | 1 | 0.1 | 94* | 4
COc1cc(-c2nc3cnccn3c2Nc2ccc(C(C)C)cc2)ccc1O | 1 | 0.8 | 0.9 | 11 | 19
O=C(Cn1ncc2c1-c1ccccc1OC2)Nc1nc2ccccc2s1 | 7 | 0.4 | 0.5 | 46 | 55*
COc1ccc(CNC(=O)C2CC=CCC2C(=O)O)cc1OC (configuration not stated) | 4 | 1.2 | 1.2 | -20 | -19
O=C1C2C3C=CC(C3)C2C(=O)N1c1ccc2c(c1)OCO2 (configuration not stated) | -7 | 1.1 | 0.9 | 8 | -8
Nc1cc(-c2ccc(Br)cc2)nn1S(=O)(=O)c1cccc2nsnc12 | -5 | 0.1 | 0 | 96* | 89*
Cc1nc(NCCCn2ccnc2)c2ccccc2n1 | . | 0.6 | 0.7 | 32 | 41
COc1cc(C(=O)OC(C)CN2CCCC2)cc(OC)c1OC (configuration not stated) | 0 | 1 | 1.1 | -10 | -3
CN(C)c1ccc(/C=C/c2ccncc2)cc1 | -3 | 0.2 | 0 | 98* | 78*
CCOC(=O)CN1C(=O)c2ccccc2C1=O | 4 | 1.2 | 1.2 | -18 | -18
O=C(Nc1ccon1)C(Sc1ccccc1)c1ccccc1 (configuration not stated) | 4 | 0.1 | 0.1 | 92* | 86*
CC(=O)CC(=O)Nc1ccccc1NC(C)=O | 1 | 1 | 1 | -2 | 1
O=C(Nc1ccccc1)Nc1ccc(S(=O)(=O)N2CCCCC2)cc1 | -7 | 0.8 | 1 | -5 | 22
CCOC(=O)c1cc2n(n1)C(C(F)(F)F)CC(C)N2 (configuration not stated) | -4 | 1 | 0.6 | 35 | 2
FC(F)(F)c1nc(-c2ccncc2)ncc1-c1nnnn1-c1ccccc1 | 7 | 0.3 | 0 | 101* | 74*
CC(C)c1cc(C(N)=O)c(NC(=O)c2cccc(COc3ccc(Cl)cc3)c2)s1 | 1 | 0.3 | 0.3 | 74* | 72*
CC(C)N(C#N)c1nc(N2CCOCC2)nc(N2CCOCC2)n1 | 0 | 0.5 | 0.8 | 19 | 45
CCCC(=O)Nc1cccc(NC(=O)c2ccccc2Br)c1 | -5 | 0.9 | 0.8 | 18 | 8
CC1CN(C(=O)C2CCCN2S(=O)(=O)c2ccc(Cl)cc2)CC(C)O1 (configuration not stated) | -1 | 0.7 | 0.9 | 6 | 28
O=C(CN1CCN(C(c2ccccc2)c2ccccc2)CC1)NC(=O)NCc1ccco1 | 10 | 2* | 0.9 | 7 | -96
Cc1ccc(N2C(=O)CC(n3ccnc3)C2=O)cc1C (configuration not stated) | 4 | 0.9 | 0.4 | 58* | 5
Cc1cc(C)cc(NC(=O)CN2C(=O)NC(C)(c3ccccc3)C2=O)c1 (configuration not stated) | -1 | 1.1 | 1 | 4 | -10
CCn1c(SCc2ccc(C(=O)Nc3nccs3)cc2)nnc1-c1ccc(NC(C)=O)cc1 | -8 | 0.2 | 0.6 | 42 | 85*

High-throughput results deposited in PubChem BioAssay by several laboratories.
